# Bioassay records: PubChem, National Center for Advancing Translational Sciences (NCATS)
# Compounds with a hit are over-represented: about 21% of the library has one in this group of screens.
# Shiga toxin inh: A qHTS for Small Molecule Inhibitors of Shiga Toxin; inhibition, % at 38.7 µM; 290,000 tested, 9.2% active; Vero cells, Shiga toxin protein synthesis inhibition reporter; in the data active = inhibition mostly above about 28%, no sharp cut-off; inactive = mostly below about 43%; also: 0% is about no effect
# Pf growth 48h: Primary qHTS for delayed death inhibitors of the malarial parasite plastid, 48 hour incubation. P. falciparum luciferase growth in erythrocytes, 48 h. Potency, µM (series often up to 28.7 µM), for the others: top-dose activity change, negative = inhibition, hits mostly inhibitors. 310,000 tested, 5.9% active; also: potency is read from the fitted curve at half-maximal effect; % is scaled to controls: 0 for no effect and ±100 for the full control effect
#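 Growth was read as firefly luciferase luminescence after a 48 h, 37 C, 5% CO2 exposure of compounds to reporter-bearing P. falciparum cultures (0.1% parasitemia, 2% hematocrit final) in Albumax-supplemented RPMI 1640.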
# SARS PLP yeast: qHTS of Yeast-based Assay for SARS-CoV PLP; S. cerevisiae expressing SARS-CoV PLpro, growth rescue; Potency, µM (top dose mostly 32.9 µM), for inactives: at the top dose activity, positive = growth rescue, most hits filed as activators; 330,000 tested, 0.19% active; calls by dose curve; also: potency is read from the fitted curve at half-maximal effect; 0% is about no effect; nearly all actives have a fitted effect of over 55% in size
# Pf growth 96h: Primary qHTS for delayed death inhibitors of the malarial parasite plastid, 96 hour incubation | P. falciparum luciferase reporter growth, 96 h | Potency, µM (highest dose often 28.7 µM), inactives show at the top dose activity change, negative = inhibition, hits mostly inhibitors | 320,000 tested, 6.9% active; also: potency is read from the fitted curve at half-maximal effect; % is scaled to controls: 0 for no effect and ±100 for the full control effect
#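 Compounds incubated with erythrocytes infected by luciferase-expressing P. falciparum (2% hematocrit, 0.05% parasitemia final) for 96 hours, 37 C in 5% CO2. Growth inhibition scored as decreased luciferase luminescence.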
# Cycloheximide cs: Cycloheximide Counterscreen for Small Molecule Inhibitors of Shiga Toxin; AID 2314, 2010; 300,000 tested, 12% active; max response, %; cell reporter, cycloheximide protein synthesis inhibition counterscreen; in the data active = max response mostly above about 13%, no sharp cut-off; inactive = mostly below about 14%; also: read at 38.3 µM for the half of the compounds with a filed dose; 0% is about no effect
# NS1 inh: qHTS Assay for Inhibitors of Influenza NS1 Protein Function | Potency, µM (doses to about 46.1 µM), without a hit: at the highest dose activity, positive = more growth | 270,000 tested, 0.4% active | AID 2326, 2010; calls by dose curve; also: potency is read from the fitted curve at half-maximal effect; actives are rising curves; nearly all actives have a fitted effect of over 50% in size
#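 Read-out: OD600 growth recovery of NS1-expressing budding yeast. Cells grown overnight at 30C in -URA glucose medium, washed, resuspended and diluted 1:100 in 2% galactose assay medium, pH 6.0. Same strain lacking NS1 served as positive control.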
# Numbers without * were called inactive; i = inactive; ? = inconclusive; . = not tested or not shown. Unless noted, calls follow the shape of the dose curve; as a rule, active = well fitted inhibition curve with a large enough effect; inconclusive = small, poorly fitted or top-dose-only effect, or another doubt; inactive = no such curve, though single readings can be large or run the other way.
SMILES,Shiga toxin inh,Pf growth 48h,SARS PLP yeast,Pf growth 96h,Cycloheximide cs,NS1 inh
Clc1ccc(-c2noc(CN3CCCC3)n2)cc1,65*,152%,1%,?,37*,3%
N#C/C(=C\c1cccs1)C(=O)Nc1nccs1,65*,20%,-1%,24%,27*,-37%
Cc1nc2c3c(-c4ccccc4)nc(N4CCOCC4)nc3nn2c(C)c1CCC(=O)O,.,.,.,.,.,26%
COc1ccccc1/C=C/C=N/N1CCN(c2ccccn2)CC1,-9,?,-1%,25%,-4,-8%
CCCCC(CC)C(=O)Nc1cc(C(=O)NCc2ccc(C)cc2)ccc1N1CCC2(CC1)CC(c1cccc(Br)c1)=NO2 (stereo not drawn),.,2.3µM*,-4%,2.1µM*,.,.
C/C(=N/NC(=O)CNC(=O)c1cccs1)c1ccco1,51*,77%,0%,61%,-3,0%
CCN1CCCC1CNCC(O)COc1ccc(C(C)(C)C)cc1C (stereo not drawn),-30,10µM*,-1%,12µM*,-2,.
CN1CCCN(C(=O)/C=C/c2ccc(F)cc2)CC1,9,28%,-12%,49%,16*,-3%
O=C(CSc1nccn1-c1cccc(Cl)c1)NO,-9,0.74µM*,4%,?,-4,.
COc1ccccc1-n1cnc2cc(NCc3ccccc3O)ccc21,70*,?,0%,?,22*,-4%
Cc1noc(/C=C/N(C)C)c1S(=O)(=O)N1CCCC(C(=O)Nc2ccccc2F)C1 (stereo not drawn),5,-16%,.,?,1,?
COC(=O)c1ccccc1OCCCOc1ccc(C=O)cc1OC,86*,44%,-5%,139%,37*,-43%
Cc1ccc(OP(=O)(Nc2c(C)n(C)n(-c3ccccc3)c2=O)Oc2ccc(C)cc2)cc1,-1,-21%,2%,4%,-2,-10%
CN(C)c1ccc(/C=C(\C#N)C(=O)OCC(=O)N(C)C2CCS(=O)(=O)C2)cc1 (stereo not drawn),.,16%,8%,7%,.,.
C=C(C)C(=O)Nc1cccc(C2=NOC3(C2)C[C@H](C(N)=O)N(C(=O)c2ccccc2C(=O)c2ccccc2)C3)c1 (stereo partly drawn),22,?,2%,13µM*,-3,-13%
CCOc1ccc2nc(N3CCC(C(=O)N4CCN(C(=O)c5ccco5)CC4)CC3)sc2c1,13,13µM*,-30%,?,10,-11%
Nc1cccc2c1C(=O)N(CCOc1ccccc1F)C2=O,46*,206%,0%,314%,19*,-4%
COc1ccc(C(C)=O)cc1COC(=O)c1cccnc1SC,8,-6%,1%,0%,1,.
CCc1noc(C)c1C(=O)NCCN1C(=O)S/C(=C\c2ccc(OC)cc2)C1=O,.,32%,2%,34%,.,.
O=C1CCCN2N=C(SCC(=O)Nc3cccc(Cl)c3)SC2=N1,-5,?,-1%,82%,2,7%
O=C(CCc1c[nH]c2ccccc12)NC(Cc1ccccc1)C(=O)O (stereo not drawn),24,4%,-2%,7%,-1,0%
CC(CCc1ccccc1)NC(=O)COC(=O)c1ccc(NC(=O)CC#N)cc1 (stereo not drawn),-2,12µM*,2%,?,-7,4%
COc1ccccc1-c1cc(C(=O)Nc2cccnc2)no1,48*,192%,-14%,?,25*,-38%
Cc1c(OCc2ccc([N+](=O)[O-])cc2)ccc2c3c(c(=O)oc12)CCC3,29,125%,-7%,131%,31*,14%
CN1C(=S)SC2CS(=O)(=O)CC21 (stereo not drawn),12,11%,0%,6%,-3,3%
Cc1ncc(COP(=O)(O)O)c(C=O)c1O,.,2%,.,6%,.,.
CCC(=O)c1ccc(OC(=O)C2CCN(C3=NS(=O)(=O)c4ccccc43)CC2)cc1,.,51%,-2%,0%,.,.
